Here are results for 40 compounds from ChEMBL document CHEMBL3988442, “University of Dundee, Small-Polar-MMV Screening Library” (2021).

The structures appear in SMILES notation. Potency and affinity values are given separately.

The target of the assay is Protein translocase subunit SecA (Escherichia coli (strain K12)) (UniProt P10408). Nature of the assay: Assay to Identify E. coli SecA ATPase Inhibitors. The note with it: 30 µM. The format is functional. The arrangement: scale not given: direction of the effect not stated beside the values.
Protein translocase subunit SecA (Escherichia coli (strain K12)), sequence (P10408 whole entry): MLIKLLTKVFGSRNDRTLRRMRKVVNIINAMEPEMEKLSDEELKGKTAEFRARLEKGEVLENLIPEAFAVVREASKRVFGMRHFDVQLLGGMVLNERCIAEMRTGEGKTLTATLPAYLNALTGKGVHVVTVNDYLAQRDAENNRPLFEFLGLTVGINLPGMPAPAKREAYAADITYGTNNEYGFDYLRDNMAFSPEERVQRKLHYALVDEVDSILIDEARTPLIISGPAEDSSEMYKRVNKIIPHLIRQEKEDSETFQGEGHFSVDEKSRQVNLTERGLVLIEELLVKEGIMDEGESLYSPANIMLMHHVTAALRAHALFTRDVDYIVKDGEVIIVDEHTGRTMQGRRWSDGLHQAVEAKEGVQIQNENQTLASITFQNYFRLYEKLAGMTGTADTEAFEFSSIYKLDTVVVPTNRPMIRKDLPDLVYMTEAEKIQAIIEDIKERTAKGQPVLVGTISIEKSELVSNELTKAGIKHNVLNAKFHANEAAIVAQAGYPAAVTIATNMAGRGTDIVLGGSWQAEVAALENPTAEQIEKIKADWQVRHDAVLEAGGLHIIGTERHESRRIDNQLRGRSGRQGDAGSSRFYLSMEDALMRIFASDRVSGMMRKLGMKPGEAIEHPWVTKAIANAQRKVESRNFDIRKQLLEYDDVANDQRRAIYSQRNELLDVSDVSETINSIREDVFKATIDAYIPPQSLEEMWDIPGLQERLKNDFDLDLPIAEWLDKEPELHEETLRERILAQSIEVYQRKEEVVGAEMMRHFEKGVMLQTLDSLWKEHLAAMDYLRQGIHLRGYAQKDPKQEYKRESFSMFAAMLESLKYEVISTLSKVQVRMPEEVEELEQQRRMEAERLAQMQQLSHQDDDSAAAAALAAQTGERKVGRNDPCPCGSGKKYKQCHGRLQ
For the compound `CN(Cc1ccsc1)C(=O)c1cccc(S(=O)(=O)NC(C)(C)C)c1`, the Percent Effect was -1.82%. For `Clc1snnc1CN1CCCCC1Cn1cncn1` (stereo not given), the Percent Effect was -0.0251%. For `O=C(CC1CC1)N1CCC2(CC1)CN(c1ncccn1)CCO2`, the Percent Effect is -2.48%. In the case of `CC(C)c1noc(CCC(=O)NC(C)c2nnc3n2CCCCC3)n1` (stereo not given), the Percent Effect is -2.21%. For `CC1c2ncc(COc3cccnc3)n2CCN1C(=O)Cc1ccco1` (stereo not given), the Percent Effect was -6.11%. As to `COc1cccc(CN(C)S(=O)(=O)N2CCOCC2)c1`, the Percent Effect is -1.1%.

In the case of `Cc1ccc(S(=O)(=O)NC2CNC(=O)C2)cc1C` (stereo not given), the Percent Effect is -5.32%. The value for `COCC(O)CN(C)C(=O)NC1CCN(Cc2ccccn2)CC1` (stereo not given) was -2.64%. Consider `O=C(NCc1ccco1)[C@H]1C[C@H]2OCC[C@H]2N(S(=O)(=O)C2CC2)C1`, for which the Percent Effect was -3.9%. Take `Cc1ncsc1CN1C[C@@H](OCC2CC2)[C@H]2OCCC[C@H]21`: the Percent Effect is -6.87%. Regarding `COc1ccc(C2Nc3ccccc3C3=NCCCN32)cc1OC` (stereo not given), the Percent Effect is -5.46%. As for `O=C(NC[C@]12COC[C@H]1CN(Cc1nccs1)C2)N1CCCC1`, the Percent Effect is -2.52%. As to `CC(C)c1cc(NC(=O)c2ccc(NC3CC3)nc2)[nH]n1`, the Percent Effect is -5.31%. Consider `O=C(c1cnc(C2CC2)s1)N1CCCC(n2cccn2)C1` (stereo not given), for which the Percent Effect was -2.59%. Regarding `O=C1N(c2ccc(Br)cc2)Cc2nc(=O)[nH]n21`, the Percent Effect was -6.3%.

Regarding `COc1ccc(C(=O)N(Cc2cnn(C)c2)C(C)C)cc1Br`, the Percent Effect is -4.7%. The value for `CCCc1cc(C(=O)N(C)Cc2cccc3ncccc23)n(C)n1` was -4.03%; that for `Cc1nc(CN2C[C@@H]3CN(C(=O)C4CC4)C[C@@H]3C2=O)cs1` was -1.35%. `Cc1ccc(NC(=O)NCCCc2n[nH]c(N)c2C#N)cc1`: the Percent Effect was -1.33%. For the compound `CS(=O)(=O)NCC(=O)NC1CCc2nccn2C1` (stereo not given), the Percent Effect worked out at 0.138%.

Turning to `CCCN(CC(=O)NC)C(=O)c1ccc(-c2ccsc2)nc1C`, the Percent Effect is -1.19%. In the case of `Cc1ccc(C(=O)N2CCc3c(CNS(C)(=O)=O)cncc3C2)o1`, the Percent Effect amounted to 3.13%.

As for `Cc1cnn(CCC(=O)N2CCOC(c3nc(C(C)(C)C)n[nH]3)C2)c1` (stereo not given), the Percent Effect was -3.54%. As to `COc1cc(C)nc(N2CCN(C(=O)c3ccccc3C)CC2)n1`, the Percent Effect was -6.89%. In the case of `COCC1CC2(CCN(C(=O)c3cccn3C)CC2)CN1C(C)C` (stereo not given), the Percent Effect is -2.49%.

In the case of `Cc1cc(C(=O)N2C[C@@H]3COC[C@]3(c3nnc(C4CC4)o3)C2)on1`, the Percent Effect was -4.61%. For `CCOc1nnc(CN2CCC(N(C)Cc3noc(C)n3)C2)s1` (stereo not given), the Percent Effect is -0.236%. For the compound `Cc1cnc(CN(C)C2CCN(CC(=O)Nc3c(C)n[nH]c3C)C2)o1` (stereo not given), the Percent Effect was found to be 3.19%. In the case of `CNC(=O)C1CCN(C(=O)CCn2cccn2)CC1`, the Percent Effect is -7.35%.

Regarding `COCCNC(=O)[C@@H]1CC[C@@H]2[C@@H](CCN2Cc2cnn(C)c2)O1`, the Percent Effect is -1.36%. Regarding `Cc1cc(C)n(CC2CCCN2C(=O)CCCc2ccccn2)n1` (stereo not given), the Percent Effect is -6.25%.

As for `Cc1nccc(-c2cccc(NCC(=O)N3CCNC3=O)c2)n1`, the Percent Effect was -3.58%. Under `O=C(c1cnco1)N1CCCC(Cc2cccc3ncccc23)C1` (stereo not given) stands -1.91%; under `O=C(NCC(=O)N1CCCCC1)c1ccc(Cl)cc1I`, -0.681%; under `Cc1cncc(C2CCCN(C(=O)c3scnc3C)C2)n1` (stereo not given), -5.85%.

Regarding `COC1CCN(C(=O)Cc2csc(-c3ncccn3)n2)CC1`, the Percent Effect was -1.74%. The value for `CC(C)Cc1noc(CN2CCOC(Cn3cncn3)C2)n1` (stereo not given) was -1.12%; that for `Cc1nc(C)n(C2CCCN(C(=O)c3ccccc3C)C2)n1` (stereo not given) was -0.244%; that for `CCCc1ncc(C(=O)N2CCOC(c3nc(C)n[nH]3)C2)s1` (stereo not given) was -2.75%. With `Cc1ccsc1[C@@H]1CCN(C(=O)c2cc3ccccc3[nH]2)C[C@H]1O`, the Percent Effect is -2.04%.
